In all, about 39,000 compounds went through this assay and about 3,300 (8.5%) were called active. Many of the other results were omitted from the sample, so actives are more common in it than they were.
Test system: HepG2
Test: cytotoxicity call (relative viability < 0.9)
Details: 10 µM

| SMILES | cytotoxicity call |
| --- | --- |
| CCS(=O)(=O)N1CC[C@]2(CC1)CN([C@@H](CO)c1c2c2ccc(cc2n1C)OC)S(=O)(=O)c1ccccc1 | inactive |
| COc1ccc(CN(C)C[C@@H]2Oc3c(NC(=O)CCCCCC(=O)Nc4ccccc4N)cccc3C(=O)N([C@H](C)CO)C[C@H]2C)cc1 | inactive |
| C[C@@H]1CN([C@H](C)CO)C(=O)c2ccccc2-c2ccccc2CO[C@@H]1CN(C)C(=O)Nc1ccccc1C(F)(F)F | inactive |
| COc1ccc(NC(=O)N(C)C[C@@H]2Oc3ccc(NC(=O)C4CC4)cc3C(=O)N([C@H](C)CO)C[C@@H]2C)cc1 | inactive |
| Cc1cc(C(=O)Nc2cccc3c2O[C@@H](CN(C)S(=O)(=O)c2cccs2)[C@@H](C)CN([C@H](C)CO)C3=O)n(C)n1 | inactive |
| NNC(=O)c1ccc2c(=O)[nH][nH]c(=O)c2c1 | inactive |
| COc1ccc(CNC(=O)C[C@H]2CC[C@@H]3[C@H](COc4ccc(NC(=O)C(C)C)cc4C(=O)N3C)O2)cc1 | inactive |
| C[C@@H]1O[C@@H](O[C@@H]2[C@@H](O)[C@@H](O[C@@H]3O[C@@H](CO)[C@H](O)[C@H]3O)[C@H](OC(=O)[C@]34CCC(C)(C)C[C@H]3C3=CC[C@H]5[C@@]6(C)C[C@H](O)[C@H](O[C@@H]7O[C@@H](C)[C@H](O)[C@@H](O[C@@H]8OC[C@@H](O)[C@H](O)[C@H]8O[C@@H]8O[C@H](CO)[C@@H](O)[C@H](O)[C@H]8O)[C@H]7O)[C@@](C)(CO)[C@@H]6CC[C@@]5(C)[C@]3(C)C[C@H]4O)O[C@H]2C)[C@H](O)[C@H](O)[C@H]1O | active |
| COc1ccc(C#Cc2ccc3c(c2)O[C@@H](CN(C)C(=O)c2ccccn2)[C@H](C)CN([C@H](C)CO)S3(=O)=O)cc1 | inactive |
| Cc1ccc(S(=O)(=O)N(C)C[C@H]2Oc3ccc(NC(=O)NC(C)C)cc3CC(=O)N([C@@H](C)CO)C[C@H]2C)cc1 | inactive |
| C[C@H](CO)N1C[C@H](C)[C@@H](CN(C)Cc2ccc(-c3ccccc3)cc2)Oc2ccc(NC(=O)NC3CCCCC3)cc2C1=O | inactive |
| NCc1cccc2c1OCCCO2 | inactive |
| C[C@@H]1CN([C@H](C)CO)C(=O)c2c(c3ccccc3n2C)-c2ccccc2CO[C@H]1CN(C)C(=O)Nc1cccc(Cl)c1Cl | inactive |
| CC(=O)O[C@@H]1[C@H](OC(C)=O)N(C)C(=O)N1C | inactive |
| C[C@@H]1CN([C@@H](C)CO)C(=O)Cc2cc(NC(=O)Cc3cn(C)c4ccccc34)ccc2O[C@@H]1CN(C)Cc1ccc(C(F)(F)F)cc1 | active |
| CC(C)NC(=O)N[C@H]1C=C[C@H](CC(=O)NCCCN(C)C)O[C@@H]1CO | inactive |
| C[C@@H]1CCCCO[C@@H](CN(C)Cc2ccncc2)[C@H](C)CN([C@H](C)CO)C(=O)c2cc(NC(=O)Nc3ccc4c(c3)OCO4)ccc2O1 | inactive |
| C[C@H]1CN([C@@H](C)CO)C(=O)c2cc(NC(=O)Cn3cnnn3)ccc2O[C@@H]1CN(C)Cc1ccc(C(=O)Nc2ccccc2N)cc1 | inactive |
| COc1ccc(NC(=O)Nc2ccc3c(c2)C(=O)N([C@@H](C)CO)C[C@H](C)[C@@H](CN(C)Cc2ccc(Oc4ccccc4)cc2)O3)cc1 | inactive |
| COCC(=O)Nc1ccc2c(c1)OC[C@@H](C)N(Cc1ccccc1F)C[C@@H](C)[C@H](OC)CN(C)C2=O | inactive |
| CCOC(=O)/C(C#N)=C1/C=CN(C)C=N1 | active |
| COC(=O)[C@H](Cc1ccccc1)N1CC2=CC(=O)[C@H](C3CC3)[C@H]2[C@@H]1[C@@H](O)CCn1cc(-c2cccc(/C=C/C(=O)NO)c2)nn1 | inactive |
| C[C@H](CO)N1C[C@H](C)[C@H](CN(C)C(=O)Nc2ccc(F)cc2)Oc2c(NC(=O)Nc3ccc(C(F)(F)F)cc3)cccc2C1=O | active |
| C[C@@H]1CN([C@@H](C)CO)C(=O)c2cccc(NC(=O)Nc3ccc4c(c3)OCO4)c2O[C@@H]1CN(C)C(=O)Nc1ccc(C(F)(F)F)cc1 | inactive |

| SMILES | cytotoxicity call |
| --- | --- |
| CCCCCCCCc1ccc(-c2ccc(C(=O)O)cc2)cc1 | inactive |
| COc1ccc2c3c([nH]c2c1)[C@H](CO)N(C[C@]13CN(C1)S(=O)(=O)c1ccccc1)C(=O)c1cnccn1 | inactive |
| COc1ccc(S(=O)(=O)Nc2ccc3c(c2)C(=O)N([C@H](C)CO)C[C@H](C)[C@@H](CN(C)Cc2ccc(Cl)c(Cl)c2)O3)cc1 | inactive |
| C[C@@H]1CN([C@@H](C)CO)S(=O)(=O)c2ccc(C#Cc3ccncc3)cc2O[C@@H]1CN(C)C(=O)C1CCCCC1 | active |
| C[C@H]1CN([C@@H](C)CO)S(=O)(=O)c2ccc(C#Cc3ccccc3F)cc2O[C@@H]1CN(C)C(=O)c1ccc2c(c1)OCO2 | inactive |
| C[C@H]1CN([C@@H](C)CO)C(=O)c2cccc(NC(=O)NC3CCCCC3)c2O[C@H]1CN(C)Cc1ccc(C(=O)Nc2ccccc2N)cc1 | inactive |
| O=C(C[C@H]1CC[C@H](NC(=O)Cc2ccccn2)[C@H](CO)O1)NCCc1ccncc1 | inactive |
| C[C@@H]1CN([C@@H](C)CO)C(=O)c2cc(NC(=O)c3ccccc3)ccc2O[C@@H](C)CCCCO[C@H]1CN(C)Cc1ccc(C(F)(F)F)cc1 | active |
| Cc1ccc(S(=O)(=O)N(C)C[C@H]2Oc3c(NC(=O)C4CCOCC4)cccc3C(=O)N([C@H](C)CO)C[C@H]2C)cc1 | inactive |
| C[C@@H]1CN([C@H](C)CO)C(=O)c2cc(NS(=O)(=O)c3ccc(Cl)cc3)ccc2O[C@@H]1CN(C)Cc1ccc(C(=O)Nc2ccccc2N)cc1 | inactive |
| Nc1nnc(-c2ccc([N+](=O)[O-])o2)o1 | inactive |
| Cc1ccc(S(=O)(=O)N(C)C[C@@H]2OCCCC[C@H](C)Oc3ccc(NS(C)(=O)=O)cc3C(=O)N([C@@H](C)CO)C[C@H]2C)cc1 | inactive |
| C[C@@H]1CN([C@@H](C)CO)C(=O)Cc2cc(NC(=O)Nc3ccc(F)cc3)ccc2O[C@@H]1CN(C)Cc1ccc(Cl)c(Cl)c1 | active |
| N=C(N=C(N)N)Nc1ccccc1 | inactive |
| C[C@H]1CN([C@@H](C)CO)C(=O)c2cc(NS(=O)(=O)c3ccccc3)ccc2O[C@@H]1CN(C)CC1CC1 | inactive |
| COc1cc2ccnc(CCCN)c2cc1OC | inactive |
| C[C@@H]1CN([C@H](C)CO)S(=O)(=O)c2ccc(-c3cccc(F)c3)cc2O[C@@H]1CN(C)S(C)(=O)=O | inactive |
| C[C@H]1CN([C@@H](C)CO)C(=O)Cc2cc(NS(=O)(=O)c3ccc(Cl)cc3)ccc2O[C@@H]1CN(C)C | active |
| C[C@@H]1CCCCO[C@@H](CN(C)CC2CC2)[C@@H](C)CN([C@H](C)CO)C(=O)c2cc(NC(=O)Nc3ccc4c(c3)OCO4)ccc2O1 | inactive |
| C#CCSC1=N[C@@]2(COCc3ccc(OC)cc3)Oc3ccccc3[C@H]([C@H]2CO[Si](C)(C)C(C)(C)C)N1C(=O)c1ccccc1 | inactive |
| O=C(CCCN1CC=C(n2c(=O)[nH]c3ccccc32)CC1)c1ccc(F)cc1 | inactive |
| COc1ccc([Si](C)(C)[C@@H]2[C@@H](CC(=O)N3Cc4ccccc4C[C@H]3CO)O[C@]3(C(=O)N(Cc4cccc(N5C(=O)c6cccc7cccc5c67)c4)c4ccccc43)[C@H]2C)cc1 | inactive |
| COC1=C(OC)C(=O)C(C/C=C(\C)CC/C=C(\C)CC/C=C(\C)CC/C=C(/C)CC/C=C(\C)CC/C=C(\C)CC/C=C(\C)CC/C=C(\C)CC/C=C(\C)CCC=C(C)C)=C(C)C1=O | inactive |
| Cc1ccc(S(=O)(=O)Nc2cccc3c2O[C@@H](CN(C)C(=O)Nc2cccc4ccccc24)[C@@H](C)CN([C@H](C)CO)C3=O)cc1 | inactive |

| SMILES | cytotoxicity call |
| --- | --- |
| CN(C)CC(=O)N[C@H]1C=C[C@@H](CC(=O)NCCN2CCCCC2)O[C@@H]1CO | active |
| C[C@H](CO)N1C[C@H](C)[C@H](CN(C)S(=O)(=O)c2ccc(Cl)cc2)OCCCC[C@H](C)Oc2ccc(NC(=O)Nc3ccc(C(F)(F)F)cc3)cc2C1=O | active |
| CC(C)NC(=O)Nc1ccc2c(c1)CC(=O)N([C@@H](C)CO)C[C@@H](C)[C@@H](CN(C)S(=O)(=O)c1ccc(Cl)cc1)O2 | inactive |
| Cc1ccc(NC(=O)c2cc(=O)[nH]c(=O)[nH]2)cc1 | inactive |
| COc1c2occc2c(OC)c2c(=O)cc(C)oc12 | active |
| CCO[C@H]1[C@H]2CC[C@@H]1N(C(=O)N(C)C)CCO2 | inactive |
| C[C@@H]1CN([C@H](C)CO)C(=O)c2cccc(NC(=O)Nc3ccc(C(F)(F)F)cc3)c2O[C@H]1CN(C)C(=O)Nc1ccc(C(F)(F)F)cc1 | inactive |
| C[C@H]1CN([C@@H](C)CO)S(=O)(=O)c2ccc(-c3cncnc3)cc2O[C@H]1CN(C)C(=O)NC1CCCC1 | inactive |
| Cc1n[nH]c(C)c1N | inactive |
| Nc1nnc(C(=O)N2CCCCC2)[nH]1 | inactive |
| C[C@H](CO)N1C[C@H](C)[C@H](CN(C)Cc2ccc(Oc3ccccc3)cc2)Oc2ccc(NC(=O)Cn3cnnn3)cc2CC1=O | inactive |
| O=C(C[C@@H]1C=C[C@@H](NC(=O)c2cccnc2)[C@@H](CO)O1)NCc1ccncn1 | inactive |
| CCc1nc2ccc(C(=O)NCc3ccccc3OC)cn2c1N(CC)Cc1cccc(Br)c1 | inactive |
| C[C@H](CO)N1C[C@H](C)[C@@H](CN(C)C(=O)C2CCCCC2)OCCCC[C@H](C)Oc2ccc(NC(=O)Nc3cccc4ccccc34)cc2C1=O | inactive |
| CC(C)CC#Cc1cnc2c(c1)C(=O)N([C@H](C)CO)C[C@H](C)[C@H](CN(C)S(=O)(=O)c1cn(C)cn1)O2 | inactive |
| C[C@@H]1CCCCO[C@H](CN(C)Cc2ccccc2)[C@H](C)CN([C@@H](C)CO)C(=O)c2cc(NS(=O)(=O)c3ccc(Cl)cc3)ccc2O1 | active |
| C[C@H](CO)N1C[C@H](C)[C@H](CN(C)S(=O)(=O)c2ccccc2)OCCCC[C@H](C)Oc2ccc(NC(=O)Nc3cccc4ccccc34)cc2C1=O | inactive |
| C[C@@H]1CN([C@H](C)CO)C(=O)c2cc(NC(=O)Nc3ccc(C(F)(F)F)cc3)ccc2O[C@@H](C)CCCCO[C@H]1CN(C)Cc1ccc(Cl)c(Cl)c1 | inactive |
| C[C@@H]1CN([C@H](C)CO)C(=O)c2cc(NC(=O)Nc3ccccc3)ccc2O[C@@H](C)CCCCO[C@H]1CN(C)Cc1ccccc1 | active |
| C[C@@H]1CN([C@@H](C)CO)C(=O)c2cc(NS(=O)(=O)c3ccc(F)cc3)ccc2O[C@@H](C)CCCCO[C@H]1CN(C)C(=O)Nc1cccc2ccccc12 | inactive |
| C[C@H]1CN([C@@H](C)CO)S(=O)(=O)c2ccc(C#CCN(C)C)cc2O[C@H]1CN(C)C(=O)CN(C)C | inactive |
| O=C(C[C@H]1CC[C@@H]2[C@H](COC[C@H](O)CN2S(=O)(=O)c2ccccc2)O1)NCCN1CCCCC1 | inactive |

Reference: the antibiotic and cytotoxicity screens of Wong et al. (2023)
